According to PubChem BioAssay:
For part of these data: Entries with a potency or affinity are not part of this list. Activity calls are given as the source filed them.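 Rule for the calls, unless noted: active = dose curve with midpoint inside tested range, moderate steepness, plateau gap beyond fit error, low compound glow and bead-link interference; inactive = the rest.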

Tests used:
[1] = target: Cell division control protein 42 homolog (Homo sapiens) (UniProt P60953); test: activated mutant Cdc42 GTP-binding inhibitors, dose response, biochemical, multiplex bead flow cytometry, Bodipy-FL-GTP (AID 1333;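 active = fitted half-maximal concentration within the tested dose range, moderate curve steepness, a statistically real signal drop, and little compound fluorescence or tag-binding interference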)
[2] = target: Cell division control protein 42 homolog (Homo sapiens) (UniProt P60953); test: wildtype Cdc42 GTP-binding inhibitors, dose response, biochemical, multiplex bead flow cytometry, Bodipy-FL-GTP (AID 1334;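 active = fitted half-maximal concentration within the tested range, moderate curve steepness, significant signal drop, and little compound fluorescence or bead-linkage interference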); details: bead-based flow cytometry, Bodipy-FL-GTP binding to GST-Cdc42; at 100 µM (top of the series) unless noted
[3] = target: GTPase HRas (Homo sapiens) (UniProt P01112); test: inhibitors of GTP binding to wildtype Ras, dose response, biochemical, multiplex bead flow cytometry (AID 1335;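 active = fitted half-maximal concentration within 10 nM to 100 µM, steepness 0.5 to 2, significant signal drop, low assay interference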); details: bead-based flow cytometry, Bodipy-GTP binding to GST-Ras; at 100 µM (top of the series) unless noted
[4] = system: Ras-related protein Rab-7a (dog), GTP binding; test: Rab7 GTP binding inhibitors, potency, dose response, biochemical, wildtype, multiplex bead flow cytometry (AID 1336; call rule not given here)
[5] = target: Ras-related C3 botulinum toxin substrate 1 (Homo sapiens) (UniProt P63000); test: wildtype Rac1 GTP binding inhibitors, dose response, biochemical, multiplex bead flow cytometry (AID 1340); details: GST-Rac1 beads, Bodipy-FL-GTP binding; at 100 µM (top of the series) unless noted
[6] = target: GTPase HRas (Homo sapiens) (UniProt P01112); test: activated Ras mutant GTP binding inhibitors, dose response, biochemical, multiplex bead flow cytometry (AID 1341;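 active = dose-response curve with midpoint inside the tested range, moderate steepness, significant amplitude and little compound fluorescence or bead-attachment interference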;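 note: GST-tagged constitutively activated Ras mutant immobilized on beads and multiplexed with other GTPases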)

Sequence of GTPase HRas (Homo sapiens) (P01112 whole entry, looked up): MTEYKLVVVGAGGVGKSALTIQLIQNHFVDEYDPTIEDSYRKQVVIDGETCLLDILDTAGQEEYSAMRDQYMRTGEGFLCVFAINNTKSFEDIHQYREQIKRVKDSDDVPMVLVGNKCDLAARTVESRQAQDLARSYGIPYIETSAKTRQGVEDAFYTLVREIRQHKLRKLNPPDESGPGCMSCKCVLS
Sequence of Cell division control protein 42 homolog (Homo sapiens) (P60953 whole entry, looked up): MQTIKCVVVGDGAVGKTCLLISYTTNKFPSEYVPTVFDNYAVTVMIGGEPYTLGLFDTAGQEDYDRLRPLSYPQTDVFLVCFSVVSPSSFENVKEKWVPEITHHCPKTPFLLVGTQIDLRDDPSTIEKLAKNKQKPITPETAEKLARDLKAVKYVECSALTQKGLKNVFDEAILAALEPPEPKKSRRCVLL

| Compound | outcome [1] | fluorescence, percent of control (lower = inhibition) [2] [%] | GTP binding, percent of control [3] [%] | outcome [4] | GTP binding signal, raw median fluorescence (lower = inhibition) (MCF (arbitrary fluorescence units)) [5] | outcome [6] |
| --- | --- | --- | --- | --- | --- | --- |
| C=CCn1c(-c2csc(-c3ccc(Cl)cc3)n2)n[nH]c1=S | inactive | 40.8 | 89.3 | inactive | 262 | inactive |
| COc1ccc(CNc2nc3c(c(=O)n(Cc4ccc(Cl)cc4)c(=O)n3C)n2C)cc1 | inactive | 29.3 | 80.3 | inactive | 228 | inactive |
| O=C(O)c1cccc(-n2cccc2/C=C2/NC(=O)N(c3ccc(Cl)cc3)C2=O)c1 | inactive | 22.7 | 64.3 | inactive | 213 | inactive |
| COc1cc2[nH]c(=S)nc(NC3CCCCCC3)c2cc1OC | inactive | 26.4 | 60.9 | inactive | 148 | inactive |
| CCOC(=O)C1(Cc2ccccc2)CCCN(CCO)C1 (stereo not given) | inactive | 37.6 | 80.3 | inactive | 246 | inactive |
| O=C(O)c1c(C(F)(F)F)ccnc1SCc1ccccc1 | inactive | 62 | 228 | inactive | 55.9 | inactive |
| CC1=C(C#N)c2nc(N)c(C#N)c(C)c2/C1=C\c1ccc(-c2ccccc2C(=O)O)o1 | inactive | 30.1 | 74.4 | inactive | 159 | inactive |
| Cc1cc(N/N=C/c2ccc(O)cc2O)nc(-c2ccccc2O)n1 | inactive | 40.3 | 48.8 | inactive | 143 | inactive |
| COc1ccc2c3c(cccc13)C(=O)N(O)C2=O | inactive | 30.1 | 69.8 | inactive | 145 | inactive |
| Cc1ccc(OCCn2cc(C(=O)O)c3ccccc32)cc1 | inactive | 45.4 | 96.7 | inactive | 280 | inactive |
| COc1cc([N+](=O)[O-])cc(/C=N/NC(=O)c2ccc(NC(=O)c3ccc(C)cc3)cc2)c1O | inactive | 33 | 77.6 | inactive | 226 | inactive |
| COc1cc(/C=C(\C#N)c2nc3ccc(C)cc3[nH]2)cc([N+](=O)[O-])c1O | inactive | 25.3 | 61.6 | inactive | 151 | inactive |
| COc1ccc(-n2c(C)cc(/C=C3\SC(=S)N(Cc4ccco4)C3=O)c2C)cc1 | inactive | 75.8 | 89.9 | inactive | 230 | inactive |
| COCCCNc1nc(=S)[nH]c2cc(OC)c(OC)cc12 | inactive | 32.5 | 41.5 | inactive | 99 | inactive |
| CC(C)n1c(O)c(N=Nc2ccc(Cl)nn2)c2ccccc21 | inactive | 69.1 | 78.2 | inactive | 196 | inactive |
| Cc1noc(NS(=O)(=O)c2ccc(NC(=O)CSc3nnc4c(n3)[nH]c3ccccc34)cc2)c1C | inactive | 21.2 | 32.7 | inactive | 41.2 | inactive |
| COc1cc(CCNc2ccc3nnc(-c4ccccc4)n3n2)cc(OC)c1OC | inactive | 34.8 | 44 | inactive | 123 | inactive |
| CCOC(=O)Cc1csc(NC(=O)CSc2nc(-c3ccccc3)c(C#N)c(=O)[nH]2)n1 | inactive | 29.4 | 76.1 | inactive | 218 | inactive |
| Cc1ccc(OCCSc2nc3ccccc3n2CC(=O)O)c(C)c1 | inactive | 55.9 | 85 | inactive | 29.2 | inactive |
| COc1ccc(/C=C2\SC(=S)N(CCCC(=O)NNC(=O)c3ccccc3O)C2=O)cc1 | inactive | 32.8 | 73.5 | inactive | 203 | inactive |

| Compound | outcome [1] | fluorescence, percent of control (lower = inhibition) [2] [%] | GTP binding, percent of control [3] [%] | outcome [4] | GTP binding signal, raw median fluorescence (lower = inhibition) (MCF (arbitrary fluorescence units)) [5] | outcome [6] |
| --- | --- | --- | --- | --- | --- | --- |
| O=C(O)/C=C/c1cn(Cc2ccccc2)nc1-c1ccccc1 | inactive | 101 | 72.4 | inactive | 175 | inactive |
| O=C(CCc1ccccn1)N1CCCC(CNS(=O)(=O)c2cccs2)C1 (stereo not given) | inactive | 36.9 | 82.7 | inactive | 279 | inactive |
| CCC(OC(=O)c1cc2sccc2n1C)C(=O)NCc1ccco1 (stereo not given) | inactive | 54.2 | 63 | inactive | 212 | inactive |
| Cc1nn2c(N)csc2nc1=O | inactive | 56.9 | 67.8 | inactive | 94.3 | inactive |
| CN(C)CCN(C(=O)c1ccc(N2C(=O)CCC2=O)cc1)c1nc2cc3c(cc2s1)OCO3 | inactive | 35.7 | 79.3 | inactive | 261 | inactive |
| O=C(Cc1ccc(Nc2nc(=S)[nH]c3ccccc23)cc1)NC1CCCCC1 | inactive | 25.9 | 61.6 | inactive | 153 | inactive |
| CCOC(=O)Cn1nnnc1C(CC)N(Cc1ccccc1)Cc1cc2cc(C)ccc2[nH]c1=O (stereo not given) | inactive | 83.7 | 155 | inactive | 182 | inactive |
| CN(C)S(=O)(=O)c1ccc(C(=O)NNc2nc(-c3ccccc3)c3cc(Br)ccc3n2)cc1 | inactive | 31.2 | 71.7 | inactive | 166 | inactive |
| Cc1cc(-c2n[nH]c(=S)n2/N=C/c2cc([N+](=O)[O-])ccc2Cl)n[nH]1 | inactive | 40.4 | 54.8 | inactive | 105 | inactive |
| Cc1ccccc1COc1cccc(C)c1C(=O)O | inactive | 58 | 200 | inactive | 56.1 | inactive |
| COc1ccccc1NS(=O)(=O)c1cc([N+](=O)[O-])ccc1N/N=C/c1sc(N2CCOCC2)nc1-c1ccccc1 | inactive | 73.1 | 81 | inactive | 230 | inactive |
| Cc1ccc(S(=O)(=O)N2CC3(C)CN(S(=O)(=O)c4ccc(C)cc4)CC(C)(C2)C3O)cc1 (stereo not given) | inactive | 50 | 61.9 | inactive | 204 | inactive |
| O=C(N/N=C/c1ccc([N+](=O)[O-])o1)c1cn(-c2ccccc2)nc1-c1ccc(Cl)cc1 | inactive | 31.7 | 77 | inactive | 207 | inactive |
| Cc1cccc(NCc2ccc(O)c3ncccc23)c1C | inactive | 39.8 | 84.4 | inactive | 259 | inactive |
| O=c1c2ccccc2nc2ccc(NCc3ccco3)nn12 | inactive | 31.4 | 71.8 | inactive | 196 | inactive |
| O=C(O)c1cc2ccccc2nc1OCc1ccccc1 | inactive | 49.1 | 200 | inactive | 46.4 | inactive |
| O=C(O)c1nnn(Cc2ccccc2)c1C(=O)O | inactive | 60.5 | 82.2 | inactive | 33 | inactive |
| Cc1cc(/C=c2\sc3nc4ccccc4n3c2=O)c(C)n1-c1ccc(C(=O)O)cc1 | inactive | 18.4 | 70.1 | inactive | 204 | inactive |
| O=c1c2ccccc2nc2c3ccccc3c(NCCN3CCOCC3)nn12 | inactive | 42.6 | 52.2 | inactive | 132 | inactive |
| Cc1c(Cl)cccc1NS(=O)(=O)c1ccc2c(c1)C1C=CCC1C(c1ccc(C(=O)O)cc1)N2 (stereo not given) | inactive | 22.3 | 72.9 | inactive | 222 | inactive |

| Compound | outcome [1] | fluorescence, percent of control (lower = inhibition) [2] [%] | GTP binding, percent of control [3] [%] | outcome [4] | GTP binding signal, raw median fluorescence (lower = inhibition) (MCF (arbitrary fluorescence units)) [5] | outcome [6] |
| --- | --- | --- | --- | --- | --- | --- |
| NS(=O)(=O)c1ccc(CCN2C(=O)/C(=C\c3ccc(Cl)cc3)SC2=S)cc1 | inactive | 29 | 76.5 | inactive | 242 | inactive |
| C/C(=N\NC(=O)c1ccc(Cl)c(S(=O)(=O)Nc2ccccc2Cl)c1)c1ccncc1 | inactive | 38.1 | 54 | inactive | 92 | inactive |
| Nc1c(S(=O)(=O)c2ccccc2)c2nc3ccccc3nc2n1C1CC1 | inactive | 33.3 | 80 | inactive | 196 | inactive |
| O=C(O)c1cc([N+](=O)[O-])ccc1NCc1ccccc1Cl | inactive | 96.9 | 112 | inactive | 84.1 | inactive |
| COc1cccc(/C=C2\SC(=S)N(NC(=O)c3ccncc3)C2=O)c1 | inactive | 26.6 | 63.7 | inactive | 116 | inactive |
| COc1ccc2c(C(=O)O)cn(CCOc3ccccc3C)c2c1 | inactive | 64.6 | 214 | inactive | 59.2 | inactive |
| COc1ccc(-n2c(C)cc(/C=C3/SC(=S)N(C)C3=O)c2C)cc1 | inactive | 76.1 | 85.8 | inactive | 0 | inactive |
| Cc1nnc2ccc(-c3cccc(NC(=O)c4ccc(Br)o4)c3)nn12 | inactive | 34.5 | 81.8 | inactive | 206 | inactive |
| C=CCn1c(COc2ccc(F)cc2)nnc1SCC(=O)c1c[nH]c2c(CC)cccc12 | inactive | 50.5 | 60.7 | inactive | 190 | inactive |
| COc1ccccc1OCc1ccoc1C(=O)O | inactive | 62.9 | 87 | inactive | 35.8 | inactive |
| COc1cc(C(=S)NC2CCCCC2)ccc1O | inactive | 46.9 | 62.4 | inactive | 209 | inactive |
| Cc1nc2cccc(C)n2c(=O)c1Cl | inactive | 38.6 | 83.8 | inactive | 255 | inactive |
| COc1ccc(CCNc2cc(=O)[nH]c(N)n2)cc1 | inactive | 34.1 | 48.2 | inactive | 94.3 | inactive |
| CCCCCCCCCCCC(=O)c1c(O)cccc1O | inactive | 28.4 | 79.8 | inactive | 241 | inactive |
| O=C(NNc1nc(-c2ccccc2)c2cc(Br)ccc2n1)c1ccc(S(=O)(=O)N2CCOCC2)cc1 | inactive | 40.3 | 53.5 | inactive | 124 | inactive |
| Cc1ccc(Nc2n[nH]c(C)c2[N+](=O)[O-])c(C)c1 | inactive | 52.6 | 65.8 | inactive | 194 | inactive |
| COc1ccc(C(=O)O)c(OCc2ccccc2Br)c1 | inactive | 59.6 | 171 | inactive | 56.1 | inactive |
| COc1ccc(C(CC(=O)O)NC(=O)c2cc3cc(Br)ccc3oc2=O)cc1OC (stereo not given) | inactive | 31 | 78.7 | inactive | 213 | inactive |
| OCCC1CN(Cc2ccccc2O)CCN1CCc1ccccc1 (stereo not given) | inactive | 34.2 | 82.7 | inactive | 255 | inactive |
| O=C(O)CCCCCNS(=O)(=O)c1cccc2c1C(=O)c1ccccc1C2=O | inactive | 32.5 | 45.9 | inactive | 0 | inactive |
